The source of these data is PubChem BioAssay (Tox21).

A short description of experiment [1]: qHTS assay for small molecule agonists of the p53 signaling pathway (AID 651631; calls by dose curve; also: nearly all actives have a fitted effect of over 15% in size; also: potency is read from the fitted curve at half-maximal effect). The essentials: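 HCT-116 cells carrying a beta-lactamase reporter under p53 response elements were dosed with compound for 16 h at 37 °C. LiveBLAzer B/G FRET substrate was then added for 2 h at room temperature, and fluorescence intensity was read to detect pathway agonism.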
(In general: qHTS replaces the single test concentration by a dilution series.)

The nature of experiment [2]: qHTS assay for small molecules that induce genotoxicity in human embryonic kidney cells expressing luciferase-tagged ATAD5 (AID 651632). Also: nearly all actives have a fitted effect of over 15% in size. The essentials: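 Luminescence read-out: after 16 hr compound exposure at 37C, ATAD5-luciferase HEK293T cells received Amplite, 30 min RT, then CCD imaging. A rise in signal marks genotoxic stress.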
Experiment [3] can be described thus: qHTS assay for small molecule agonists of the p53 signaling pathway - cell viability (AID 651633; calls by dose curve;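 also: p53RE-bla HCT reporter cells with a stable beta-lactamase p53 reporter; series mostly up to about 83 µM; nearly all actives have a fitted effect of over 30% in size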). The essentials: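 Viability counter-read: CellTiter-Glo luminescence (30 min, room temperature) in the same p53RE-bla plates. These plates had been exposed to compounds for 16 h at 37 C.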
Experiment [4] in a line: qHTS assay for small molecules that induce genotoxicity in human embryonic kidney cells expressing luciferase-tagged ATAD5 - cell viability (AID 651634; calls by dose curve; also: nearly all actives have a fitted effect of over 25% in size). Put shortly:
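HEK293T ATAD5-luc cells, 2,000/well; compound 15.5 hr, 37C/5% CO2; CellTiter-Fluor 30 min, 37C; fluorescence read.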

Experiment [5] in a line: qHTS assay for small molecule disruptors of the mitochondrial membrane potential - cell viability (AID 720634; calls by dose curve; also: nearly all actives have a fitted effect of over 20% in size; also: potency is read from the fitted curve at half-maximal effect). Put shortly:
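Luminescence from CellTiter-Glo (ATP content) gave viability in HepG2 cells, read in the same wells as the MMP dye assay after 1 hr compound exposure at 37 C.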

Experiment [6] can be described thus: qHTS assay for small molecule disruptors of the mitochondrial membrane potential (AID 720635). Also: potency is read from the fitted curve at half-maximal effect. The essentials: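 Mitochondrial membrane potential tracked with Mito-MPS dye, red aggregates (ex 540/em 590 nm) against green monomers (ex 490/em 535 nm). Compound treatment 1 hr at 37C, dye 30 min in HepG2.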
Experiment [7] in a line: qHTS assay to test for compound auto fluorescence at 590 nm (red) in HepG2 cells (AID 720674). Put shortly:
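1 hr compound incubation on HepG2 cells, 37 C, 5% CO2; plate read ex 540 nm / em 590 nm; intensities reported as Rose Bengal sodium equivalents.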

A short description of experiment [8]: qHTS assay to test for compound auto fluorescence at 535 nm (green) in HepG2 cells (AID 720675).
The nature of experiment [9]: qHTS assay to test for compound auto fluorescence at 460 nm (blue) in HEK293 cells (AID 720678). The essentials:
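Triamterene serves as the blue fluorophore standard. Compound signal at 405/460 nm is read in HEK293 wells (2,000 cells, 10% dialyzed FBS) after overnight treatment at 37C.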

Experiment [10] in a line: qHTS assay to test for compound auto fluorescence at 590 nm (red) in HEK293 cells (AID 720679). Put shortly: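 We plated HEK293 cells in 10% dialyzed FBS medium, let them adhere for 4-5 hr, then added 23 nL compound. Overnight at 37C and 5% CO2 preceded fluorescence measurement at 540/590nm.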
Experiment [11] in a line: qHTS assay to test for compound auto fluorescence at 535 nm (green) in HEK293 cells (AID 720680).
A short description of experiment [12]: qHTS assay to test for compound auto fluorescence at 460 nm (blue) in HEK293 cell free culture (AID 720681). The essentials: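 Blue fluorescence (Ex 405/Em 460 nm, triamterene-equivalent) was read immediately after pin transfer of compound or DMSO into medium (DMEM, 10% FBS) without cells.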
The nature of experiment [13]: qHTS assay to test for compound auto fluorescence at 535 nm (green) in HEK293 cell free culture (AID 720682). Put shortly:
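Green-label autofluorescence (485 nm excitation, 535 nm emission) measured on compound added to cell-free culture medium (DMEM, 10% FBS). Output is expressed relative to fluorescein.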

Experiment [14] can be described thus: qHTS assay to test for compound auto fluorescence at 590 nm (red) in HEK293 cell free culture (AID 720683). Put shortly:
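Red-channel autofluorescence of compounds in culture medium (DMEM, 10% FBS), no cells, measured at 540/590 nm. Rose Bengal sodium is the reference fluorophore for equivalence.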

Experiment [15] can be described thus: qHTS assay to test for compound auto fluorescence at 590 nm (red) in HepG2 cell free culture (AID 720684). The essentials: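 Cell-free; medium MEM + 10% FBS; compound or DMSO added by pintool; read Ex 540/Em 590 nm; Rose Bengal sodium as red reference fluorophore.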
A short description of experiment [16]: qHTS assay to test for compound auto fluorescence at 460 nm (blue) in HepG2 cell free culture (AID 720685). The essentials:
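Cell-free plates of MEM plus 10% FBS received 23 nL compound or DMSO vehicle; blue-channel (405/460 nm) intensity scored against triamterene as reference fluorophore.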

A short description of experiment [17]: qHTS assay to test for compound auto fluorescence at 535 nm (green) in HepG2 cell free culture (AID 720686).
Experiment [18] can be described thus: qHTS assay to test for compound auto fluorescence at 460 nm (blue) in HepG2 cells (AID 720687). Put shortly: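 Blue-channel autofluorescence (Ex/Em 405/460 nm, triamterene-equivalent) was measured after 1 hr compound exposure at 37 C, 5% CO2. Cells were HepG2, plated overnight at 37 C in MEM plus 10% FBS.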
Experiment [19] addresses Glucocorticoid receptor (Homo sapiens) (UniProt P04150). Kind of experiment: qHTS assay to identify small molecule agonists of the glucocorticoid receptor (GR) signaling pathway (AID 720691; active = well fitted activation curve with a large enough effect in the signal ratio in the repeat runs, not every such curve was filed as active; the % refers to the signal ratio). Put shortly: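 HeLa GR-bla reporter line; cells pre-incubated 4 h, compound in DMSO 18 h at 37 C; LiveBLAzer B/G FRET substrate 2 h RT; fluorescence intensity read-out.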
The target is the same in experiment [20]. The experiment can be described thus: qHTS assay to identify small molecule antagonists of the glucocorticoid receptor (GR) signaling pathway (AID 720692; active = well fitted inhibition curve with a large enough effect in the signal ratio in the repeat runs, not every such curve was filed as active; the % refers to the signal ratio). Put shortly:
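Read-out: beta-lactamase FRET substrate fluorescence, 2 h at room temperature, in HeLa cells stably carrying a GRE-driven bla reporter. Compounds were co-incubated with 5 nM dexamethasone agonist (final) for 18 h at 37 C.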

Where “and” joins values, the source holds several entries; their conditions need not be identical. Identical values can stand only once. A number with no mark means an inactive call. Results filed as inconclusive are left out. Calls of active or inactive are those of the source. Unless noted, calls follow the shape of the dose curve; as a rule, active = well fitted curve in the direction sought with a large enough effect in the repeat runs; inconclusive = weak or mixed curves; inactive = no such curve, though single readings can be large; an effect the other way counts as inactive or inconclusive.
% is scaled to controls: 0 for no effect and ±100 for the full control effect.

Chain of Glucocorticoid receptor (Homo sapiens) (P04150 whole entry, looked up): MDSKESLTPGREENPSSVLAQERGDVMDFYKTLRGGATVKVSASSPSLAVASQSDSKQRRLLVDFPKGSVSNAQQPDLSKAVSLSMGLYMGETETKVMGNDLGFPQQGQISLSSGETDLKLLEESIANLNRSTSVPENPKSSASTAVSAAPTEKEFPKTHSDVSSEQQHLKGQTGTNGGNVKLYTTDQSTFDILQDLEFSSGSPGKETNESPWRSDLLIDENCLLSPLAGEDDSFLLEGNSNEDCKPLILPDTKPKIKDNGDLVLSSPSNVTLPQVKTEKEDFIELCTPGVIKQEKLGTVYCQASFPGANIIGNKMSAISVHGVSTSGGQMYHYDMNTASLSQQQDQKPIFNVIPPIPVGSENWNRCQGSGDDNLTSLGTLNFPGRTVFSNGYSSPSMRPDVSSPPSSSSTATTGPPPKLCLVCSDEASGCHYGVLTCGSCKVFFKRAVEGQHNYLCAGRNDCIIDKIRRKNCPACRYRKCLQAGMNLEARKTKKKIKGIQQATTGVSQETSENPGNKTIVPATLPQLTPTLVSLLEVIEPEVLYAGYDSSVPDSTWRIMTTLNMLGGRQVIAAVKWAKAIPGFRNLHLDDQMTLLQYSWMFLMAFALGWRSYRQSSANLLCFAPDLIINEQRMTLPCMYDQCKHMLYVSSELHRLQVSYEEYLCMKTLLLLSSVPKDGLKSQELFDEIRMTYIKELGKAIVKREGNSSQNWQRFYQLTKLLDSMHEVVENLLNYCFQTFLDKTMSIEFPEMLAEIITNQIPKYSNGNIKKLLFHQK

Take `CS(=O)(=O)Cl`: the Potency entry in experiment [1], in experiment [3], in [4], in experiment [5] and in experiment [6] was “inactive” throughout. Moreover, the result in experiment [2], in [7], in experiment [8], in experiment [9], in experiment [10] and in experiment [11] was inactive. Moreover, the compound was called inactive in experiment [12], in experiment [13], in [14], in [15], in experiment [16] and in [17]. The result in experiment [18] was inactive.
With `CCCCCCCC(=O)Cl`, the Potency result in [1], in experiment [3], in [4], in [5], in experiment [6] and in experiment [19] was “inactive” in each case. In addition, in experiment [20], the Potency result is “inactive”. In addition, the result in experiment [2], in [7], in experiment [8], in experiment [10], in experiment [11] and in [12] was inactive. In addition, the result in [13], in experiment [15], in [16], in [17] and in experiment [18] was inactive.
`CCOC(=O)CC(SP(=S)(OC)OC)C(=O)OCC` (configuration not stated): the Potency entry in experiment [1], in [3], in experiment [4], in experiment [5], in experiment [6] and in [19] was “inactive” in each case. Also, the compound was classed as inactive in experiment [2], in experiment [7], in [8], in experiment [9], in experiment [10] and in experiment [11]. Also, the compound was classed as inactive in experiment [12], in experiment [13], in experiment [14], in experiment [15], in experiment [16] and in experiment [17]. For the same compound, the result in [18] was inactive.
In the case of `CC(C)[N+](C)(CCC(C(N)=O)(c1ccccc1)c1ccccc1)C(C)C`, the Potency result in [1], in experiment [3], in experiment [4], in experiment [5], in experiment [6] and in experiment [19] was “inactive” in each case. Moreover, the result in experiment [2] was inactive. Further, the fluorescence, relative to Rose Bengal in experiment [7] is -0.328% [at 18.6 µM]. In addition, the fluorescence, % of fluorescein control in experiment [8] is -0.0469% [at 18.6 µM]; in experiment [17], 0.0122% [at 18.6 µM]. The fluorescence, % of fluorescent control in experiment [10] was -0.12% [at 18.6 µM]; in experiment [12], 0.0496% [at 18.6 µM]; in experiment [14], 0.0889% [at 18.6 µM]; in experiment [16] it was -0.0402% [at 18.6 µM]. Further, the fluorescence, % of fluorescein in [11] was 0.0067% [at 18.6 µM]. Moreover, in experiment [13], the activity change is -0.0088% [at 18.6 µM]. In [15], the fluorescence, % of Rose Bengal is 0.379% [at 18.6 µM].
As to `C[C@H]1CCCC(=O)CCC/C=C/c2cc(O)cc(O)c2C(=O)O1`, the Potency was 9.33 µM (active) and 22.4 µM (active) in experiment [1]; 11.7 µM (active) and 20 µM (active) in experiment [5]; 2.34 µM (active) and 4.47 µM (active) in experiment [6]. Also, the compound was classed as inactive in experiment [2], in experiment [7], in experiment [8], in experiment [9], in [10] and in [11]. In addition, the result in experiment [12], in [13], in experiment [14], in experiment [15], in experiment [16] and in experiment [18] was inactive. In experiment [3], the Potency entry is “inactive”.
Turning to `CC[C@H](N)c1ccccc1`, the Potency result in experiment [1], in experiment [3], in experiment [4], in [5] and in experiment [19] was “inactive” in each case. Also, the outcome in experiment [2], in experiment [7], in [8], in experiment [9], in experiment [10] and in experiment [11] was inactive. Also, the result in experiment [12], in [13], in experiment [14], in [16] and in experiment [17] was inactive.
For the compound `CCOC(=O)NC(C)(C)Cc1ccc(Cl)cc1`, the Potency entry in experiment [1], in experiment [3], in experiment [5], in experiment [6], in experiment [19] and in [20] was “inactive” in each case. Also, the outcome in [2], in experiment [7], in [8], in [9], in experiment [10] and in experiment [11] was inactive. The compound was called inactive in experiment [12], in experiment [13], in experiment [14], in experiment [15], in experiment [16] and in experiment [17]. For the same compound, the call in [18] was inactive.
With `Oc1ccc2c3c1O[C@H]1[C@@H](O)C=C[C@H]4[C@@H](C2)NCC[C@@]341`, the Potency entry in experiment [1] and in experiment [3] was “inactive” each time. For the same compound, the call in [2], in experiment [7], in experiment [8], in experiment [9], in [10] and in experiment [11] was inactive. The result in [12], in experiment [13], in experiment [14], in experiment [15], in [16] and in [17] was inactive.
